# Assay outcomes (PubChem)
# NOMO-1 viab: STK33 inhibitor candidate reducing NOMO-1 cell viability | inhibition, % (test concentration not listed) | 37,000 compounds, 7.5% hits | AID 2330 | NOMO-1 AML viability, CellTiter-Glo luminescence, 72 h; in the data active means inhibition above about 80%; inconclusive means no clear call, values can overlap the other calls
# YB-1 expr inh: YB-1 expression inhibition; 30,000 compounds, 0.37% hits; AID 434959; U2OS, qRT-PCR YB-1 vs CDIP delta delta Cp, 16 h; active compounds read high; zero = DMSO, each unit about twofold; delta delta Cp (YB-1 minus CDIP) (concentration not given with the values);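 active means delta delta Cp rounded down to an integer at or above 3, about 3 SD of DMSO wells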;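 further: higher means less YB-1 transcript or more CDIP transcript relative to DMSO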
# MITF inhib: inhibitors of MITF. AID 2240. TRPM1 promoter luciferase, luminescence, 24 h. inhibition, % (concentration not given with the values). 37,000 compounds, 0.28% hits; in the data active means inhibition above about 85%; inconclusive means no clear call, values can overlap the other calls; inactive means below about 68%;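 further: human melanocyte line stably carrying TRPM1 promoter luciferase reporter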
# PD-1 reverse act: activators reversing PD-1 mediated T-cell inhibition. primary human CD4 T cells, PD-L1 beads, CellTiter-Glo 96 h. activation, % (concentration not given with the values). 29,000 tested, under 10 active; call rule not given here;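 further: 0% = median vehicle wells and 100% = positive control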
# Shh pathway inh: Sonic Hedgehog pathway inhibition; inhibition, % (test concentration not listed); AID 2313; 22,000 compounds, 2.1% hits; Shh-LIGHT2 Gli-luciferase reporter, 30 h;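 active means mean inhibition across valid replicates above about 65%, limit read from the data; inconclusive means mean under the limit, yet half or more replicates past it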;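 further: pathway switched on by Shh-conditioned medium diluted 1 in 25 in low serum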
# Starred values were filed as active, the others as inactive; ? = inconclusive; nt = no result given; ! = not confirmed by another sample. Hits are enriched below; roughly 7.4% of the tested compounds scored in any of these assays.
SMILES,NOMO-1 viab,YB-1 expr inh,MITF inhib,PD-1 reverse act,Shh pathway inh
C[C@H]1CN([C@@H](C)CO)C(=O)c2cc(NC(=O)NC3CCCCC3)ccc2O[C@H]1CN(C)Cc1ccc2c(c1)OCO2,102*,0.031,-3,-2,11
OC(COc1ccc(Nc2ccccc2)cc1)COc1ccc(Nc2ccccc2)cc1,103*,-0.006,4,3,53
O=c1cc(-c2ccccc2)oc2cc(O)ccc12,-7,0.58,-56,-1,-18
O=C(Nc1ccc2c(c1)OCCO2)c1ccc2nccnc2c1,5,-0.77,28,4,nt
CC(C)NC(=O)Nc1ccc2c(c1)C(=O)N([C@H](C)CO)C[C@H](C)[C@H](CN(C)S(=O)(=O)c1ccc(F)cc1)O2,-5,-0.28,1,1,nt
C[C@H](CO)N1C[C@H](C)[C@H](CN(C)Cc2ccc(C(=O)Nc3ccccc3N)cc2)Oc2ccc(NC(=O)Cc3cn(C)c4ccccc34)cc2CC1=O,127*,-0.8,6,-5,nt
O=C(Nc1scc2c1c(=O)oc1ccccc12)c1ccccc1,37,-0.27,-50,4,-57
C[C@H](CO)N1C[C@H](C)[C@H](CN(C)S(=O)(=O)c2ccc(F)cc2)Oc2ccc(NC(=O)CCC(F)(F)F)cc2CC1=O,126*,0.049,20,0,-34
C[C@@H]1CN([C@@H](C)CO)C(=O)Cc2cc(NC(=O)CCC(F)(F)F)ccc2O[C@@H]1CN(C)Cc1ccncc1,22,0.22,-5,-7,-21
C[C@H](CO)N1C[C@H](C)[C@H](CN(C)Cc2ccccc2)Oc2ccc(NS(=O)(=O)c3ccc(Cl)cc3)cc2C1=O,17,6.1*,-16,0,nt
COc1ccc(NC(=O)N(C)C[C@@H]2Oc3c(NC(=O)c4cc(C)nn4C)cccc3C(=O)N([C@@H](C)CO)C[C@@H]2C)cc1,1,0.082,4,1,-37
COc1ccccc1COc1ccc2c3c(c(=O)oc2c1C)CCCCC3,87*,0.036,-57,1,nt
Cc1ccc(S(=O)(=O)Nc2ccc3c(c2)CC(=O)N([C@H](C)CO)C[C@@H](C)[C@H](CN(C)CC2CC2)O3)cc1,12,0.053,-7,nt,-31
C=CC1(C)C=C2CCC3C(C)(C)C(O[C@@H]4O[C@@H](CO)[C@H](O)[C@H]4O)CCC3(C)C2CC1O[C@@H]1O[C@H](CO)[C@@H](O)[C@H](O)[C@H]1O (some centres undefined),nt,0.91,nt,nt,99*
COc1ccccc1NC(=O)N(C)C[C@H]1OCc2cn(nn2)CCCC(=O)N([C@H](C)CO)C[C@H]1C,nt,-0.2,nt,nt,nt
CCN1CCN(C(=O)N[C@@H](C(=O)N[C@@H]2C(=O)N3[C@@H]2SC(C)(C)[C@@H]3C(=O)O)c2ccccc2)C(=O)C1=O,6,-0.56,-35,nt,11
C[C@@H]1CN([C@H](C)CO)C(=O)c2cccc(NC(=O)Nc3ccc4c(c3)OCO4)c2O[C@H]1CN(C)Cc1ccc(-c2ccccc2)cc1,91*,0.00089,4,-3,2
COc1ccc(C#Cc2cnc3c(c2)C(=O)N([C@H](C)CO)C[C@H](C)[C@H](CN(C)C(=O)Nc2ccc4c(c2)OCO4)O3)cc1OC,nt,0.05,nt,nt,nt
COc1ccc(S(=O)(=O)N(C)C[C@@H]2Oc3ccc(NC(=O)Nc4ccc(F)cc4)cc3CC(=O)N([C@H](C)CO)C[C@@H]2C)cc1,33,-0.57,10,nt,nt
C[C@@H]1CN([C@@H](C)CO)C(=O)c2cccc(NC(=O)Nc3ccc(C(F)(F)F)cc3)c2O[C@@H]1CN(C)CC1CCCCC1,95*,0.067,-1,-12,31
O=C(NC(=S)NC12CC3CC(CC(C3)C1)C2)c1ccccc1,26,-0.0011,-19,-2,-103
Cc1cccc(NC(=O)CN(c2ccccc2F)S(C)(=O)=O)c1,13,nt,-2,0,nt
COc1ccc(CN2C(=O)C(O)(CC(=O)c3ccc(Cl)cc3)c3ccccc32)cc1OC (centres undefined),112*,nt,3,1,nt
OC(COCc1ccccc1)Cn1c2ccccc2c2ccccc21 (centres undefined),89*,-0.049,5,-3,11
COc1ccc(CN2C(=O)C(O)(CC(=O)c3ccc(C)s3)c3ccccc32)cc1OC (centres undefined),114*,nt,17,nt,nt
COc1ccc(S(=O)(=O)Nc2cccc3c2O[C@H](CN(C)Cc2ccc(C(=O)Nc4ccccc4N)cc2)[C@H](C)CN([C@@H](C)CO)C3=O)cc1,127*,-0.15,16,-2,nt
C[C@@H]1CN([C@H](C)CO)C(=O)Cc2cc(NS(=O)(=O)c3ccccc3)ccc2O[C@@H]1CN(C)Cc1ccc(Oc2ccccc2)cc1,?,0.075,11,-4,53
